The test system of assay [1] is XIP peptide (Xip251-270) binding. Briefly: XIP fragment 251-270 binding compounds – biochemical, small-molecule microarray, fluorescence 635/667 nm, 0.1 µg/mL protein, primary screen (AID 1182). The conditions noted are these: fluorescent protein binding, 635 nm, higher = more signal, called active from +8 up or from −8 down.
Assay [2] concerns XIP peptide (Xip251-270). Briefly: compounds binding XIP fragment 251-270 – biochemical, small-molecule microarray, fluorescence 635/667 nm, 0.5 µg/mL protein, primary screen (AID 1183). The conditions noted are these: fluorescence 635 nm, higher = more signal.
A short description of assay [3]: blood-stage malaria parasite viability loss – strain 3D7, DAPI fluorescence, 100 nL, primary screen (AID 1184).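 Note: parasites grown inside human red blood cells in medium with human serum.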 The settings on record: P. falciparum 3D7 growth, 3 d, higher = more signal.
In assay [4] the target is Homeobox protein Hox-A13 (Mus musculus) (UniProt Q62424). Briefly: disruptors of Hoxa13 oligonucleotide interaction – biochemical, fluorescence polarization, labeled oligonucleotide, primary screen (AID 1185). The settings on record: Hoxa13:DNA binding, 15 min, higher = more signal, called active from +8 up or from −8 down. For orientation: Fluorescence polarisation rises when a labelled molecule tumbles more slowly, as on binding a larger partner.
Chain of Homeobox protein Hox-A13 (Mus musculus) (Q62424 whole entry, looked up): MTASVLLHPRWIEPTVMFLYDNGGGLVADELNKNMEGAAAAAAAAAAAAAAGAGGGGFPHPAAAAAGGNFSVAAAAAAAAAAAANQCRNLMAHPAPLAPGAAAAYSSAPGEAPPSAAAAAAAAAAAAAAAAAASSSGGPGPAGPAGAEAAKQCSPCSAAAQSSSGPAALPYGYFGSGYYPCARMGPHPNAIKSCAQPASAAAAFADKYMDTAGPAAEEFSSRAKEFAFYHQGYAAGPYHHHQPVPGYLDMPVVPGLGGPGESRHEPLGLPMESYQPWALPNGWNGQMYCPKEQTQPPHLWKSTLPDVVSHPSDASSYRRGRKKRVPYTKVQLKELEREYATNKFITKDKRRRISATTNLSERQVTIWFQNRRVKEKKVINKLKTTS

Assay [5] is described as follows: blockers of DNA damage checkpoint Chk1 activation – imaging, HeLa, hydroxyurea, phospho-Chk1 antibody, percent positive cells, primary screen (AID 1186). The settings on record: hydroxyurea-induced phospho-Chk1 immunofluorescence imaging, higher = more signal.
Assay [6] can be described thus: blockers of DNA damage checkpoint Chk1 activation – imaging, HeLa, hydroxyurea, phospho-Chk1 nuclear intensity, primary screen (AID 1187). The conditions noted are these: hydroxyurea-induced phospho-Chk1 immunofluorescence imaging, higher = more signal.

Molecules are shown by their SMILES. Active and inactive are the calls of the source. Unless noted, the rule behind the calls is not given here.

`COCCOC(=O)N1C(=O)[C@@]2(c3ccccc31)[C@H](c1ccc(O)cc1)N1[C@H](c3ccccc3)[C@H](c3ccccc3)OC(=O)[C@H]1[C@@H]2C(=O)NC[C@H](O)c1ccccc1`: the composite z-score in assay [1] was 2.15 (inactive); in assay [2], 0.837. The z-score was -0.682 in assay [3], -5.58 (inactive) in assay [4], -0.229 (inactive) in assay [5] and -0.211 (inactive) in assay [6].
With `O=C1OCCC/C=C\[C@H]2OC34C=CCN(Cc5ccccc5)C(=O)[C@H]3N(CCCCCCO)C(=O)[C@@H]4C12` (stereo not given in full), the composite z-score is 0.704 (inactive) in assay [1] and -0.819 in assay [2]. Moreover, the z-score in assay [3] is -0.364; in assay [4], -5.34 (inactive); in assay [5] it was -0.121 (inactive); in assay [6], 0.0626 (inactive).
In the case of `C=CCNC(=O)[C@H]1[C@@H]2C(=O)O[C@@H](c3ccccc3)[C@@H](c3ccccc3)N2[C@@H](c2ccccc2OCCO)[C@]12C(=O)Nc1ccc(C#CC3=CCCCC3)cc12`, the composite z-score in assay [1] was -0.274 (inactive); in assay [2], 0.769. The z-score was -2.06 in assay [3], 2.46 (inactive) in assay [4], -0.333 (inactive) in assay [5] and -0.739 (inactive) in assay [6].
As for `CN(C)C(=O)[C@]1(Cc2ccccc2CN=[N+]=[N-])N=C(c2ccc(OCCCO)cc2)O[C@@H]1c1ccccc1CN=[N+]=[N-]`, the composite z-score is 1.01 (inactive) in assay [1] and 0.637 in assay [2]. In addition, the z-score in assay [3] was -2.68; in assay [4] it was -0.212 (inactive); in assay [5] it was -0.123 (inactive); in assay [6], -0.249 (inactive).
Consider `COC(=O)[C@@]1(Cc2ccc(F)cc2)[C@H]2c3cc(C(=O)N(C)C)n(Cc4nc5ccccc5[nH]4)c3C[C@H]2CN1C(=O)c1ccccc1`, for which the composite z-score in assay [1] is 0.642 (inactive); in assay [2], 0.817. For the same molecule, the z-score in assay [3] is -0.593; in assay [4] it was -3.68 (inactive); in assay [5], -0.11 (inactive); in assay [6], -0.0626 (inactive).
With `C[C@@H]1ON(c2cccc(C(=O)OC(C)(C)C)c2)[C@H](c2ccc(Br)cc2)[C@H]1C(=O)N1C(=O)OC[C@H]1Cc1ccccc1`, the composite z-score is 0.543 (inactive) in assay [1] and 0.615 in assay [2]. In addition, the z-score in assay [3] is -0.829; in assay [4], -0.923 (inactive); in assay [5] it was 0.0511 (inactive); in assay [6], 0.176 (inactive).
For `CC(C)(C)OC(=O)CC[C@@]1(C(=O)NCCN2CCOCC2)N=C(c2ccc(OCCCO)cc2)O[C@@H]1c1ccccc1N=[N+]=[N-]`, the composite z-score was 0.171 (inactive) in assay [1] and 0.401 in assay [2]. In addition, the z-score in assay [3] is -1.85; in assay [4], -3.61 (inactive); in assay [5], 0.17 (inactive); in assay [6], 0.297 (inactive).
As to `C=C(COC)/C(=C/C[C@@H](OC(C)=O)c1ccc(CO)o1)c1cnc2ccccc2c1`, the composite z-score in assay [1] was 1.12 (inactive); in assay [2], 0.797. The z-score was -1.35 in assay [3], -4.13 (inactive) in assay [4], -0.154 (inactive) in assay [5] and -0.323 (inactive) in assay [6].
`COc1ccc(C(=O)Nc2ccc(CN3C(=O)[C@@]4(O[C@@H](CCn5cc([C@H](O)c6ccccc6)nn5)[C@H]([Si](C)(C)c5ccc(OC)cc5)[C@H]4C)c4ccccc43)cc2)cc1`: the composite z-score in assay [1] was 0.0679 (inactive); in assay [2], 0.216. The z-score in assay [3] was -2.3; in assay [4] it was 0.568 (inactive); in assay [5], -0.0665 (inactive); in assay [6] it was -0.348 (inactive).
As for `Cc1ccc(S[C@]2(C(=O)NC(C)C)CC(=O)N(Cc3ccccc3Cl)[C@@H]2c2ccc(CO)cc2I)cc1`, the composite z-score in assay [1] is 0.226 (inactive); in assay [2] it was 0.293. In addition, the z-score was 0.906 in assay [3], -3.31 (inactive) in assay [4], 0.244 (inactive) in assay [5] and 0.723 (inactive) in assay [6].
For `O=C1O[C@@H](c2ccccc2)[C@@H](c2ccccc2)N2[C@@H](c3ccccc3OCCO)[C@]3(C(=O)Nc4ccc(C#CC5=CCCCC5)cc43)[C@@H](C(=O)Nc3nc4ccccc4s3)[C@H]12`, the figures for the composite z-score in assay [1] and in assay [2] were 0.705 (inactive) and 0.824, respectively. Further, the z-score is -2.09 in assay [3], -12.1 (active) in assay [4], -0.183 (inactive) in assay [5] and -0.161 (inactive) in assay [6].
`O=C1OCCC/C=C\[C@H]2OC34C=CCN(CCN5CCOCC5)C(=O)[C@H]3N(CCCO)C(=O)[C@@H]4C12` (stereo not given in full): the composite z-score in assay [1] was 0.976 (inactive); in assay [2], -1.17. Also, the z-score in assay [3] is 0.211; in assay [4], -6.44 (inactive); in assay [5] it was 0.697 (inactive); in assay [6], 0.826 (inactive).
On to `C=CCNC(=O)[C@H]1[C@@H]2C(=O)O[C@@H](c3ccccc3)[C@@H](c3ccccc3)N2[C@@H](c2ccc(O)cc2)[C@]12C(=O)N(C(=O)OCCOC)c1ccc(C#CCNC(N)=O)cc12`, for which the composite z-score in assay [1] was 0.17 (inactive); in assay [2], 0.53. The z-score was 2.38 in assay [3], -3.07 (inactive) in assay [4], -0.237 (inactive) in assay [5] and -0.625 (inactive) in assay [6].
`OC([C@@H]1CC(c2ccccc2)=NO1)[C@H]1CC(c2ccccc2)=NO1` (stereo not given in full): the composite z-score in assay [1] is 0.267 (inactive); in assay [2], -0.444. Besides, the z-score was 0.557 in assay [3], -0.163 (inactive) in assay [4], -0.801 (inactive) in assay [5] and -1.25 (inactive) in assay [6].
As to `O=C1NC(=O)C2C1C=CC(C(O)c1ccccc1)N2Nc1ccc(Cl)cc1Cl` (stereo not given), the results for the composite z-score in assay [1] and in assay [2] were -0.0839 (inactive) and 0.812, respectively. In addition, the z-score in assay [3] is 0.416; in assay [4], -5.54 (inactive); in assay [5], -0.346 (inactive); in assay [6], -0.621 (inactive).
For `CCOC(=O)C[C@H]1[C@H](OC(=O)Cc2ccc3c(c2)OCO3)[C@@H](NC(=O)c2ccc3ccccc3c2)c2cc(OCCCO)ccc2N1C(=O)c1ccccc1`, the composite z-score in assay [1] was 0.0654 (inactive); in assay [2] it was 0.263. Further, the z-score is 0.168 in assay [3], -2.57 (inactive) in assay [4], -0.251 (inactive) in assay [5] and -0.629 (inactive) in assay [6].
Consider `C=CC[C@]1(C(=O)N2CCCCC2)N=C(c2ccc(OCCCO)cc2)O[C@H]1c1ccccc1`, for which the composite z-score in assay [1] is 0.754 (inactive); in assay [2], 0.807. The z-score was -2.03 in assay [3], -5.69 (inactive) in assay [4], -0.0473 (inactive) in assay [5] and 0.452 (inactive) in assay [6].
Regarding `COC(=O)[C@@]1(Cc2ccc(OC)cc2)[C@H]2c3cc(C(=O)N(C)C)n(Cc4cccc5ccccc45)c3C[C@H]2CN1C(=O)c1ccccc1`, the composite z-score in assay [1] is 0.237 (inactive); in assay [2], 0.822. In addition, the z-score in assay [3] is -1.61; in assay [4], -4.2 (inactive); in assay [5], 0.0329 (inactive); in assay [6], -0.19 (inactive).
`CC(CO)N1C(=O)[C@@H]2C3C(=O)OCCC/C=C\[C@H]3OC23C=CCN(c2ccc4ccccc4c2)C(=O)[C@@H]13` (stereo not given in full): the composite z-score is 0.372 (inactive) in assay [1] and 0.0016 in assay [2]. The z-score is 0.252 in assay [3], -3.77 (inactive) in assay [4], -0.663 (inactive) in assay [5] and -0.182 (inactive) in assay [6].
For the molecule `CN1C(=O)C2C=CC(C(O)c3ccc(-c4ccccc4)s3)N(N(c3ccccc3)c3ccccc3)C2C1=O` (stereo not given), the results for the composite z-score in assay [1] and in assay [2] were 0.254 (inactive) and 0.322, respectively. The z-score is 0.33 in assay [3], 0.329 (inactive) in assay [4], 0.288 (inactive) in assay [5] and -0.108 (inactive) in assay [6].
Regarding `COCCOC(=O)N1C(=O)[C@@]2(c3cc(C#CC4=CCCCC4)ccc31)[C@H](C(=O)Nc1nc3ccccc3s1)[C@H]1C(=O)O[C@H](c3ccccc3)[C@H](c3ccccc3)N1[C@@H]2c1ccc(OCCO)cc1`, the composite z-score in assay [1] is -0.555 (inactive); in assay [2] it was 0.467. Moreover, the z-score is -1.52 in assay [3], 3.78 (inactive) in assay [4], -0.0093 (inactive) in assay [5] and 0.303 (inactive) in assay [6].
Regarding `CC(C)N1C(=O)c2ccccc2[C@](C)(C(=O)NCc2ccccc2)[C@@H]1c1ccc(CO)cc1`, the composite z-score is -0.534 (inactive) in assay [1] and 0.48 in assay [2]. Besides, the z-score was -0.771 in assay [3], -1.51 (inactive) in assay [4], 0.0268 (inactive) in assay [5] and 0.0578 (inactive) in assay [6].
As to `CC(C)C[C@H]1NC(=O)[C@@]23C(=O)N[C@@H](Cc4ccccc4)C2[C@H](C)[C@@]2(C)O[C@H]2C3/C=C/C/C=C\CNC(=O)[C@H](Cc2ccccc2)NC1=O` (stereo not given in full), the composite z-score in assay [1] is 0.303 (inactive); in assay [2] it was 0.725. Moreover, the z-score in assay [3] is -1.45; in assay [4] it was -7.51 (inactive); in assay [5], -0.0464 (inactive); in assay [6] it was 0.426 (inactive).
As to `CC(=O)N1Cc2ccccc2C[C@@]2(COC(c3ccc(OCCCO)cc3)=N2)C1=O`, the composite z-score in assay [1] is 1.44 (inactive); in assay [2] it was 0.81. For the same molecule, the z-score in assay [3] was -2.28; in assay [4] it was -3.13 (inactive); in assay [5], -1.01 (inactive); in assay [6], -1.12 (inactive).
Regarding `CN(C)CCCCCCNC(=O)[C@@H]1C[C@@H]2C(=O)N[C@@H](CCCCN)C(=O)N2[C@@H]1c1cccc(OCCO)c1`, the composite z-score was 3.64 (inactive) in assay [1] and 0.944 in assay [2]. For the same molecule, the z-score in assay [3] is 0.0037; in assay [4], -1.47 (inactive); in assay [5], -1.14 (inactive); in assay [6], -0.785 (inactive).

The values are drawn from PubChem BioAssay.
